Data reported in PubChem BioAssay (Tox21).
Results filed as inconclusive are left out. A number with no mark means an inactive call. The source made the active and inactive calls. Calls follow the shape of the full dose curve. Positions of bridges follow the written chain, without caps; N, C: chain ends. Non-standard residues stand in square brackets, D forms with d. Residues, ends and D or L forms follow the SMILES beside them. hArg = N=C(N)NCCCC[C@H](N)C(=O)O; Mpa = O=C(O)CCS

Experiment: qHTS assay to identify small molecule agonists or antagonists of the thyroid stimulating hormone receptor (TSHR) signaling pathway - wild type cell line counter screen (AID 1259384)
Details: HEK293 wild type, cAMP HTRF counter-screen, stronger effect = higher value; series mostly up to 92.4 µM
Description: U.S. Tox21 Program National Center for Advancing Translational Sciences [NCATS] NIH Chemical Genomics Center [NCGC] U.S. Environmental Protection Agency [EPA] National Institutes of Environmental Health Sciences [NIEHS] National Toxicology Program [NTP] U.S. Food and Drug Administration [FDA] Tox21 Assay Overview: TSHR is the receptor for thyrotropin (thyroid stimulating hormone or TSH), a member of the glycoprotein hormone family. TSH is released by the anterior pituitary gland and is the main regulator of thyroid gland growth and development. Upon binding circulating thyrotropin, a G-protein signal cascade activates adenylyl cyclase and […] cAMP concentration is increased. cAMP is a key second messenger involved extensively in cellular signal transduction pathways associated with the majority of G-protein coupled receptors (GPCRs). The activation of these GPCRs by neurotransmitters, lipids, nucleotides, peptides and hormones results in the activation or the inhibition of plasma membrane-bound adenylate cyclase through heterotrimeric G-proteins. A cell-based TSHR-Hek293 assay can be used to identify TSHR agonists. To eliminate the false positive compounds identified from screening a cell-based TSHR-Hek293 cell line, cAMP assay in a wild type Hek293 cells was used as a counter screening.
Tox21 Assay Protocol Summary: Hek293 cells (wild type) were dispensed at 800 cells/4 uL/well in 1536-well white plates using a Multidrop dispenser. After the assay plates were incubated at a 37 C/5% CO2 incubator for 18 hrs, 23 nL of compounds dissolved in DMSO, positive controls or DMSO only was transferred to the assay plate by a pin tool, followed by 1 ul medium containing Ro20-1724. After 30 min of incubation at room temperature, 2.5 ul/well of cAMP-d2 and 2.5 ul/well of anti-cAMP-cryptate were added respectively into the assay plates using a Flying Reagent Dispenser. The plates were incubated at room temperature for 1 hr. The fluorescence intensity in the plates was measured using an Envision plate reader. Each test compound was measured at 15 concentrations and in triplicates.
% is scaled to controls: 0 for no effect and ±100 for the full control effect.

**Q.** With `CCCCCCCCCCOC(C)=O` as the molecule, how does the outcome read?
**A.** inactive

**Q.** Which outcome does the source give for `CC(C)(CO)C(O)C(=O)NCCCO` (stereo not given) here?
**A.** inactive

**Q.** For `Cc1cccc(Cl)c1`, which outcome is on record?
**A.** inactive

**Q.** For `O=C1CCC(=O)N1Cl`, which outcome is on record?
**A.** inactive

**Q.** For `NCc1ccc(S(N)(=O)=O)cc1`, which outcome is on record?
**A.** inactive

**Q.** With `CC(C)c1ccc(C=O)cc1` as the molecule, how does the outcome read?
**A.** inactive

**Q.** Which cAMP activity change does the source give for `CC1(C)CC(OC(=O)CCCCCCCCC(=O)OC2CC(C)(C)NC(C)(C)C2)CC(C)(C)N1` here?
**A.** -0.26% [at 18.9 µM]

**Q.** With `CC(=O)O[C@H]1C[C@@H]2CC[C@@]1(C)C2(C)C` as the molecule, how does the outcome read?
**A.** inactive

**Q.** Which outcome does the source give for `O=C(O)[C@H](O)c1ccccc1` here?
**A.** inactive

**Q.** With `CC(C)C[C@@H]1[C@H](c2ccccc2)OC(=O)N1CCCN1CCCCCC1` as the molecule, how does the outcome read?
**A.** inactive

**Q.** Which outcome does the source give for `CC12CCC(C1)C(C)(C)C2O` (stereo not given) here?
**A.** inactive

**Q.** Which outcome does the source give for `O=C(Cn1ccnc1[N+](=O)[O-])NCc1ccccc1` here?
**A.** inactive

**Q.** Which outcome does the source give for `Cc1cc(-c2ccccc2)nnc1NCCN1CCOCC1` here?
**A.** inactive

**Q.** Which outcome does the source give for `COc1c2occc2c(OC)c2c(=O)cc(C)oc12` here?
**A.** inactive

**Q.** With `C=C(C)[C@@H]1CC=C(C)C(=O)C1` as the molecule, how does the outcome read?
**A.** inactive

**Q.** With `CC1(C)Cc2cccc(N)c2O1` as the molecule, how does the outcome read?
**A.** inactive

**Q.** Which outcome does the source give for `CC(O)CC(C)O` (stereo not given) here?
**A.** inactive

**Q.** Which outcome does the source give for `C=CC/C=C/C` here?
**A.** inactive

**Q.** Which outcome does the source give for `CCCCCc1cccc(=O)o1` here?
**A.** inactive

**Q.** With `CCC(C)C(=O)OCCc1ccccc1` (stereo not given) as the molecule, how does the outcome read?
**A.** inactive

**Q.** For `NC(=O)[C@@H]1CSSCCC(=O)N[C@@H](CCCCN=C(N)N)C(=O)NCC(=O)N[C@@H](CC(=O)O)C(=O)N[C@@H](Cc2c[nH]c3ccccc23)C(=O)N2CCC[C@H]2C(=O)N1` ([Mpa][hArg]GDWPC-NH2; disulfide 1-7), which outcome is on record?
**A.** inactive

**Q.** With `COC(=O)c1cccc(Cl)c1` as the molecule, how does the outcome read?
**A.** inactive

**Q.** With `CCn1cc(C(=O)O)c(=O)c2cnc(N3CCCC3)nc21` as the molecule, how does the cAMP activity change read?
**A.** -5.06% [at 8.39 µM]

**Q.** For `NCC1(Cc2noc(=O)[nH]2)CCCCC1`, which outcome is on record?
**A.** inactive

**Q.** With `O=C(O)CONC(=O)c1ccccc1` as the molecule, how does the outcome read?
**A.** inactive

**Q.** Which outcome does the source give for `Cc1ccc(C)c([N+](=O)[O-])c1` here?
**A.** inactive

**Q.** With `C=CCOC(=O)CCCCCC` as the molecule, how does the outcome read?
**A.** inactive

**Q.** With `CC(=O)C1C(=O)C=C(C)OC1=O` (stereo not given) as the molecule, how does the outcome read?
**A.** inactive

**Q.** For `O=Cc1cc2ccccc2o1`, which outcome is on record?
**A.** inactive

**Q.** With `CC1(C)Oc2ccc(C#N)cc2[C@@H](N2CCCC2=O)[C@@H]1O` as the molecule, how does the outcome read?
**A.** inactive

**Q.** Which outcome does the source give for `CCC(=O)Oc1ccc2c(c1)CC[C@@H]1[C@@H]2CC[C@@]2(C)[C@H]1C[C@@H](OC(=O)CC)[C@@H]2OC(=O)CC` here?
**A.** inactive

**Q.** With `CC/C(C)=N\O[Si](C)(O/N=C(\C)CC)O/N=C(\C)CC` as the molecule, how does the outcome read?
**A.** inactive

**Q.** With `Nc1nc(-c2ccccc2)c(Br)c(=O)[nH]1` as the molecule, how does the outcome read?
**A.** inactive

**Q.** For `O=C(O)c1cc2ccccc2nc1C(=O)O`, which outcome is on record?
**A.** inactive

**Q.** Which outcome does the source give for `CC(CO)(CO)CO` here?
**A.** inactive

**Q.** With `O=C1c2ccccc2C(=O)c2cc(Cl)ccc21` as the molecule, how does the cAMP activity change read?
**A.** 2.64% [at 8.39 µM]

**Q.** With `C=CCSSCCC` as the molecule, how does the outcome read?
**A.** inactive

**Q.** Which outcome does the source give for `CCO` here?
**A.** inactive

**Q.** With `CN1CCOC(c2ccccc2)c2ccccc2C1` (stereo not given) as the molecule, how does the outcome read?
**A.** inactive

**Q.** With `ONc1ccccc1` as the molecule, how does the outcome read?
**A.** inactive
